Source: PubChem BioAssay (NCI)
Compounds without any hit were thinned out: in the full panel of roughly 79,000, 15% have a hit. The source made the active and inactive calls. Rule as the data show it: active = growth inhibition above about 70%; inactive = the rest.

How the values were obtained:
[1] = NCI Yeast Anticancer Drug Screen. Data for the rad52 strain (AID 147);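 also: 0% = growth of vehicle-treated control cultures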; settings: S. cerevisiae rad52 mutant growth inhibition, hits give high values
Procedure, shortened: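 The repair-mutant yeast strain was incubated with compounds, then growth was read and inhibition derived relative to vehicle.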

[2] = NCI Yeast Anticancer Drug Screen. Data for the wt1 strain (AID 149);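 also: 0% = growth of vehicle-treated wt1 cultures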; settings: S. cerevisiae wt1 strain (SPY 50644) growth inhibition, hits give high values
Procedure, shortened: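 wt1 yeast, compound-treated; % growth inhibition vs vehicle control.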

[3] = NCI Yeast Anticancer Drug Screen. Data for the rad50EPP+ strain (AID 151);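 also: 0% = growth of vehicle-treated control cultures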; settings: S. cerevisiae rad50 mutant strain, hits give high values
Procedure, shortened: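 Vehicle-normalised growth inhibition; rad50EPP+ yeast strain, altered in DNA damage repair, compound-treated.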

[4] = NCI Yeast Anticancer Drug Screen. Data for the rad50 strain (AID 155);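 also: 0% = growth of vehicle-only cultures of the same strain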; settings: S. cerevisiae rad50 strain growth inhibition, hits give high values
Procedure, shortened: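 Genetically altered yeast (DNA repair pathway); compound treatment; growth inhibition vs vehicle ctrl.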

[5] = NCI Yeast Anticancer Drug Screen. Data for the mec2-1 strain (AID 157); settings: S. cerevisiae mec2-1 strain, hits give high values
Procedure, shortened: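 Mutant yeast (mec2-1) grown with compound; growth inhibition relative to vehicle control reported.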

[6] = NCI Yeast Anticancer Drug Screen. Data for the rad14 strain (AID 159);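 also: 0% = growth of vehicle-treated control cultures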; settings: S. cerevisiae rad14 strain growth inhibition, hits give high values
Procedure, shortened: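 Test compounds were applied to a repair-deficient yeast strain. Its growth was then compared with that of cultures given vehicle alone, and inhibition was expressed relative to those controls.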

[7] = NCI Yeast Anticancer Drug Screen. Data for the sgs1 mgt1 strain (AID 161);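 also: 0% = growth of cultures given vehicle only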; settings: S. cerevisiae sgs1 mgt1 strain, hits give high values
Procedure, shortened: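 Yeast cells carrying a defined DNA-repair defect were exposed to test compounds. Growth inhibition was measured relative to vehicle-treated controls.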

[8] = NCI Yeast Anticancer Drug Screen. Data for the CLN2oe strain (AID 163);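 also: 0% = growth of vehicle-only control cultures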; settings: S. cerevisiae CLN2oe strain, hits give high values
Procedure, shortened: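 Compounds are applied to yeast harbouring a defined cell-cycle control change; reduced growth compared with vehicle-treated controls gives the value.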

[9] = NCI Yeast Anticancer Drug Screen. Data for the cln2 rad14 strain (AID 165);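 also: 0% = growth equal to vehicle treated cultures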; settings: S. cerevisiae cln2 rad14 strain, hits give high values
Procedure, shortened: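 Readout is yeast growth inhibition versus vehicle-treated controls, using a strain with cln2 and rad14 alterations exposed to compound.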

[10] = NCI Yeast Anticancer Drug Screen. Data for the bub3 strain (AID 167); settings: S. cerevisiae bub3 mutant strain, hits give high values
Procedure, shortened: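 Yeast carrying a defined mutation is treated with each compound, and growth is compared with that of vehicle-exposed cells to give inhibition.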

[11] = NCI Yeast Anticancer Drug Screen. Data for the wt2 strain (AID 169);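 also: 0% = growth of vehicle-treated yeast cultures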; settings: S. cerevisiae wt2 strain growth inhibition, hits give high values
Procedure, shortened: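 Against vehicle-treated controls, the growth of yeast exposed to each compound was compared, and the inhibition was recorded.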

[12] = NCI Yeast Anticancer Drug Screen. Data for the mlh1 strain (AID 171);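 also: 0% = growth of vehicle-treated control cultures of the same strain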; settings: S. cerevisiae mlh1 strain growth inhibition, hits give high values
Procedure, shortened: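 Measured: yeast growth. Reference: vehicle-treated controls. Organism: strain with a defined alteration affecting DNA damage repair or cell cycle control, treated with compound.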

[13] = NCI Yeast Anticancer Drug Screen. Data for the sgs1 strain (AID 173);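 also: 0% = growth of vehicle-only control cultures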; settings: S. cerevisiae sgs1 mutant, hits give high values
Procedure, shortened: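 Each compound was added to cultures of the altered yeast strain. Growth was recorded, and inhibition was derived by comparison with vehicle controls.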

[14] = NCI Yeast Anticancer Drug Screen. Data for the mlh1 rad18 strain (AID 175); settings: S. cerevisiae mlh1 rad18 strain growth inhibition, hits give high values
Procedure, shortened: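 Genetically defined yeast (DNA repair-deficient) exposed to compounds; growth inhibition determined relative to vehicle.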

[15] = NCI Yeast Anticancer Drug Screen. Data for the rad18 strain (AID 177); settings: S. cerevisiae rad18 mutant growth inhibition, hits give high values
Procedure, shortened: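 Vehicle-treated cultures served as the baseline for scoring compound-induced growth inhibition in DNA-repair-mutant yeast.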

[16] = at 5.0 µM (retest, dose inferred, filed as 0.5)
[17] = at 50.0 µM (retest, dose inferred, filed as 5.0)

Measured: growth inhibition

O=C(C#Cc1ccccc1)Nc1ccccc1
inactive: [1]; at 1.2 µM -14% | [1]; at 3.7 µM -11% | [1]; at 11.0 µM -7% | [1]; at 33.0 µM 23% | [2]; at 1.2 µM -1% | [2]; at 3.7 µM -10% | [2]; at 11.0 µM -6% | [2]; at 33.0 µM 6% | [3]; at 1.2 µM -4% | [3]; at 3.7 µM 4% | [3]; at 11.0 µM 37% | [4]; at 1.2 µM -20% | [4]; at 3.7 µM -25% | [4]; [16] -147% | [4]; at 11.0 µM -17% | [4]; at 33.0 µM 52% | [4]; [17] 20% | [4]; at 50.0 µM 45.8% | [5]; at 1.2 µM -9% | [5]; at 3.7 µM -7% | [5]; [16] -48% | [5]; at 11.0 µM -8% | [5]; at 33.0 µM -2% | [5]; [17] -29% | [5]; at 50.0 µM 33.6% | [6]; at 1.2 µM -3% | [6]; at 3.7 µM -9% | [6]; at 11.0 µM 4% | [6]; at 33.0 µM 67% | [7]; [16] -57% | [7]; [17] 67% | [7]; at 50.0 µM 64.7% | [8]; at 1.2 µM -10% | [8]; at 3.7 µM -13% | [8]; at 11.0 µM -14% | [8]; at 33.0 µM -5% | [9]; [16] -64% | [9]; [17] -42% | [9]; at 50.0 µM -13.2% | [10]; at 1.2 µM -10% | [10]; at 3.7 µM -7% | [10]; [16] -74% | [10]; at 11.0 µM -7% | [10]; at 33.0 µM 24% | [10]; [17] -6% | [10]; at 50.0 µM 15.4% | [11]; at 1.2 µM -9% | [11]; at 3.7 µM -4% | [11]; at 11.0 µM 19% | [12]; at 1.2 µM -15% | [12]; at 3.7 µM -12% | [12]; at 11.0 µM -9% | [13]; at 1.2 µM -9% | [13]; at 3.7 µM -3% | [13]; at 11.0 µM 33% | [14]; [16] -149% | [14]; [17] -10% | [14]; at 50.0 µM 38.9% | [15]; at 1.2 µM -9% | [15]; at 3.7 µM -12% | [15]; at 11.0 µM -9% | [15]; at 33.0 µM 8%
active: [1]; at 100.0 µM 97% | [2]; at 100.0 µM 95% | [3]; at 33.0 µM 70% | [3]; at 100.0 µM 92% | [4]; at 100.0 µM 97% | [5]; at 100.0 µM 80% | [6]; at 100.0 µM 97% | [8]; at 100.0 µM 94% | [10]; at 100.0 µM 97% | [11]; at 33.0 µM 90% | [11]; at 100.0 µM 99% | [12]; at 33.0 µM 72% | [12]; at 100.0 µM 98% | [13]; at 33.0 µM 88% | [13]; at 100.0 µM 99% | [15]; at 100.0 µM 94%
